# Source: PubChem BioAssay
# HCV NS3h FP: blocks HCV NS3 helicase binding to DNA | inhibition, % at 100 µM | AID 687043 | 16,000 compounds, 1.6% hits | NS3h Cy5-dT15 DNA binding, fluorescence polarization;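 active = inhibition above the average over every tested compound plus 3 SD, cut at about 40% in these data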
# Cy5 interf NS3h: Cy5 fluorescence interference, HCV helicase counter-screen | Cy5-dT15 DNA with NS3h; actives lie on both sides; signal over control mean, under 1 quenches | 16,000 compounds, 6% hits | fluorescence interference ratio at 100 µM;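 active = compound fluorescence over control fluorescence at most 0.8, a quencher, or at least a set upper limit, an enhancer; inactive = ratio between 0.8 and the set upper limit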
# Active calls of the source: *. In the library only some 6.9% were active in any assay of this set; here they are far more common.
SMILES,HCV NS3h FP,Cy5 interf NS3h
CCOC(=O)Nc1n[nH]c(NC(=O)OCC)c1[N+](=O)[O-],12,0.66*
Cc1cc(OCC(=O)Nc2cccnc2)cc(C)c1Cl,-10,0.8*
COc1ccc(/C=C/C(=O)n2nc(C)cc2C)cc1,12,1
Cc1noc2c1/C(=N/O)CC(c1ccccc1)C2 (stereo not drawn),8,1
Cc1cc(/C=C2\C(=O)NC(=S)N(c3ccccc3)C2=O)c(C)n1-c1ccccc1,0,1.1
COC(=O)c1ccccc1NS(=O)(=O)c1ccc(NC(C)=O)cc1,-7,1
O=C(CCN1C(=O)/C(=C/c2ccc(Cl)cc2)SC1=S)Nc1nccs1,13,1
COc1ccc(N(CC(=O)Nc2ccccc2Cl)S(=O)(=O)c2ccc(C)cc2)c(OC)c1,-1,1.2*
CS(=O)(=O)N1CCN(C(=O)c2ccc(-c3ccccc3)cc2)CC1,0,0.62*
CC1(C)CC(=O)C=C(Nc2ccccc2C#N)C1,-5,0.97
NS(=O)(=O)c1ccc(NC(=O)c2ccc(Oc3ccccc3)cc2)cc1,1,1.2*
CCOC(=O)c1sc(NC(=O)c2cc3n(n2)C(C(F)(F)F)CC(c2ccc4c(c2)OCO4)N3)c(C(=O)OCC)c1C (stereo not drawn),2,1
CCOc1cc(/C=C2\C(=O)NC(=S)N(c3ccc(Br)cc3)C2=O)ccc1O,3,1
O=C(Nc1ccc(NC(=O)c2ccc(Cl)cc2Cl)cc1)c1ccccc1O,24,0.95
CCc1ccc(NC(=S)NC(=O)/C=C/c2ccccc2)cc1,49*,0.9
COc1cccc(/C=C2/C(=O)NN(c3ccc(I)cc3)C2=O)c1,15,1
Cc1ccc(N2C(=O)/C(=C/C=C/c3ccccc3)C(=O)NC2=S)cc1,34,0.72*
Nc1nnc(SCc2ccc([N+](=O)[O-])cc2)s1,11,0.72*
C=CCOC(=O)C1=C(C)NC(C)=C(C(=O)OCC=C)C1c1ccco1,29,0.73*
COc1ccc(C(=O)Nc2ccc(Cl)cc2C)cc1OC,9,0.78*
COc1ccc(C/C(N)=N\OC(=O)c2ccccc2Cl)cc1,11,1
O=C(NCc1ccc(Cl)cc1)c1cnn2c(C(F)(F)F)cc(-c3ccco3)nc12,12,0.59*
COc1cc(NC(=O)c2ccc([N+](=O)[O-])cc2)ccc1NC(=O)c1ccco1,1,0.94
Cc1ccc(N2NC(=O)/C(=C\c3ccc(Br)cc3)C2=O)cc1,19,0.91
Cc1c(C(=O)NS(=O)(=O)c2ccccc2Cl)c(=O)n(-c2ccccc2)n1C,10,0.99
SMILES,HCV NS3h FP,Cy5 interf NS3h
Cc1cc(/C=C2/SC(=O)NC2=O)c(C)n1-c1ccc(F)cc1,4,0.91
O=C1OC(/C=C/c2ccccc2)=NC/1=C/c1ccccc1,20,0.78*
O=C(Cc1ccc(Cl)cc1)Nc1ccc(Cl)cn1,10,0.87
CS(=O)(=O)N1CCN(Cc2ccc(Cl)cc2)CC1,-14,1.1
Cc1c([N+](=O)[O-])c2ccc(O)cc2n1-c1ccc(Cl)cc1,13,1.1
O=C1N=c2ccccc2=C1c1sc(=S)n(-c2ccc(C(=O)O)cc2)c1O,2,1.2*
CCN(C(=O)c1ccccc1Cl)c1ccccc1,7,0.67*
O=C(Nc1ccc2ccccc2c1)c1ccc(-c2cccc(Cl)c2)o1,5,0.94
O=C1/C(=C\c2ccc(O)c(O)c2)SC(=S)N1c1ccc(F)cc1,-2,0.99
CN1CCN(c2ccc(/C=C3\Sc4ccccc4C3=O)cc2[N+](=O)[O-])CC1,-3,0.79*
O=C(O)CN1C(=O)c2cccc3c(Br)ccc1c23,7,1
COc1c(Cl)cc(C(=O)Nc2c(C)cccc2C)cc1Cl,10,0.97
Cc1ccccc1C(=O)Nc1ccccc1C(=O)Nc1ccc(C(=O)O)cc1,4,1
COC(=O)c1ccccc1NC(=O)c1cnn2c(C(F)(F)F)cc(-c3ccccc3)nc12,-1,0.65*
O=C(Nc1ccccc1)Nc1nnc(-c2ccccc2)s1,7,1.1
Cc1ccccc1C(=O)Nc1cccc(Cl)c1,5,0.96
O=[N+]([O-])c1cccc(-c2nc(-c3ccc(Cl)cc3)no2)c1,-9,0.98
C=CCNC1=C(Cl)C(=O)N(c2ccc(C)cc2C)C1=O,0,0.93
O=C1/C(=C\c2ccc3c(c2)OCO3)SC(=S)N1c1cccc(C(F)(F)F)c1,0,1.1
O=C1c2ccccc2C(=O)N1N1C(=O)c2cccc([N+](=O)[O-])c2C1=O,2,1
CC1CCCN(C(=O)c2ccccc2)C1 (stereo not drawn),6,0.79*
Cc1ccc(N2C(=O)NC(=O)/C(=C\c3ccc(OCc4cccc(C(=O)O)c4)cc3)C2=O)cc1,52*,1
CC(=O)CC(=O)Nc1ccc(Cl)c(C(F)(F)F)c1,4,0.68*
CCC1=NN2C(=N)/C(=C/c3ccc(-c4cccc([N+](=O)[O-])c4)o3)C(=O)N=C2S1,-4,0.94
O=C(O)CCCCCN1C(=O)C(=O)C(=C(O)c2ccc(F)cc2)C1c1ccc(Cl)cc1 (stereo not drawn),-1,1
SMILES,HCV NS3h FP,Cy5 interf NS3h
COc1ccc(C2(CNC(=O)CC(c3ccccc3)c3ccccc3)CCCC2)cc1OC,20,1
CCOC(=O)c1c(-n2c(C)cc(/C=C3\NC(=O)NC3=O)c2C)sc2c1CCCC2,14,0.99
Cc1ccc(C)c(NC(=O)CSc2ccccn2)c1,-1,0.87
CC(=O)Nc1ccc(NC(=O)CCC(=O)O)cc1,-1,0.63*
Cc1ccc(/C=N\NC(=O)c2ccccc2C)cc1,11,0.79*
COc1ccc(C2CC(C(F)(F)F)n3ncc(C(=O)O)c3N2)cc1OC (stereo not drawn),-10,1
CCC(C(C)=O)C(=O)Nc1ccccc1 (stereo not drawn),-2,0.97
Cc1ccc(N2NC(=O)/C(=C/c3cccc(Br)c3)C2=O)cc1,23,0.79*
Nc1nonc1-n1nnc(CN2CCOCC2)c1CN1CCOCC1,11,1.1
COC(=O)/C=C1\NC(=Nc2nc(C)c3cc(OC)ccc3n2)NC1=O,-9,0.84
O=C(Cc1ccc(F)cc1)Nc1ccc(Cl)cc1Cl,7,1.1
CCCc1cc(=O)n2[nH]c(-c3cccc(F)c3)cc2n1,6,1.1
COc1ccc(S(=O)(=O)Nc2ccc(Br)cc2C)cc1,18,1.1
Cc1nn(-c2ccc(Cl)c(Cl)c2)c(C)c1-c1cccc([N+](=O)[O-])c1,21,0.69*
O=C1CC(Sc2ncn[nH]2)C(=O)N1c1cc(Cl)ccc1Cl (stereo not drawn),6,1
O=C(CSc1cc(Cl)ccc1Cl)Nc1cccc(Br)c1,7,0.93
